# Data as given in publication PMC7862700, “An all-to-all approach to the identification of sequence-specific readers for epigenetic DNA modifications on cytosine”.
# Experiments:
# Test in all cases: DAPPL (digital affinity profiling via proximity ligation, sequencing); 10 mM Tris-HCl pH 7.5, 50 mM NaCl, 1 mM DTT, 4% glycerol, room temperature, 30 min; GST-TFs on glutathione beads, 16-mer random dsDNA library, 0.1% formaldehyde crosslink after washing; high values mean tight binding
# FEV = molecular target: T1, FEV (Homo sapiens, UniProt Q99581 1-238); details: protein: recombinant; tags: N-terminal GST; dsDNA, one strand shown
# T1 sequence: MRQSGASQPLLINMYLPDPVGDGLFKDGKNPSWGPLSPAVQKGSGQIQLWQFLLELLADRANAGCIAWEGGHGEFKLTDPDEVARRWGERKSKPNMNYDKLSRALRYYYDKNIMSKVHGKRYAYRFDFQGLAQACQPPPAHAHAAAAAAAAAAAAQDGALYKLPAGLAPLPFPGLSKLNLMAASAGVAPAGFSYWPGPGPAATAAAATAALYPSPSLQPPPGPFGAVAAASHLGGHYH
# How it was run: (§1)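 Binding signal is given per hexamer as its read frequency for a factor divided by its frequency in the tag-only sample. GST-fused human transcription factors were expressed in yeast, captured on glutathione beads, barcoded with DNA and pooled with that sample, then incubated with 200 nmole of a 16-mer random double-stranded DNA library in Tris/NaCl/DTT/glycerol buffer for 30 min at room temperature. The pools were then washed, crosslinked, proximity-ligated, amplified by PCR and sequenced on an Illumina NextSeq500.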
# ETV5 = ETV5 (Homo sapiens, UniProt P41161 1-510); details: protein: recombinant; tags: N-terminal GST; dsDNA, one strand shown
# Chain of ETV5 (P41161 whole entry): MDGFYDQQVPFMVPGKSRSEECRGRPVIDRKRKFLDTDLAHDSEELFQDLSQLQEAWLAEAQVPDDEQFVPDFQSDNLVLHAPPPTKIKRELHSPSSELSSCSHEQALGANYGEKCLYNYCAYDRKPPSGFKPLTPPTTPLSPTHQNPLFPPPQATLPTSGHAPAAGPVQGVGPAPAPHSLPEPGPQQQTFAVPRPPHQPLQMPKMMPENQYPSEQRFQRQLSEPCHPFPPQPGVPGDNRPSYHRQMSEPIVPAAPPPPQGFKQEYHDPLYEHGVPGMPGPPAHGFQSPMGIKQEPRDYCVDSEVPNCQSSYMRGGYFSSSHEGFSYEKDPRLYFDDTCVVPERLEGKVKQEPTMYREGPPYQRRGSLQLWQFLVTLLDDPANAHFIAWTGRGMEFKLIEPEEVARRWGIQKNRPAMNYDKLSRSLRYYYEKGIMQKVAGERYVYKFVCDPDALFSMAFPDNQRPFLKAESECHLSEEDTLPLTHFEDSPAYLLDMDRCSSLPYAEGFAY
# How it was run: as §1
# HSF1 = HSF1 (Homo sapiens, UniProt Q00613 1-529); details: protein: recombinant; tags: N-terminal GST; chain copies: 3; dsDNA, one strand shown
# Chain of HSF1 (Q00613 whole entry): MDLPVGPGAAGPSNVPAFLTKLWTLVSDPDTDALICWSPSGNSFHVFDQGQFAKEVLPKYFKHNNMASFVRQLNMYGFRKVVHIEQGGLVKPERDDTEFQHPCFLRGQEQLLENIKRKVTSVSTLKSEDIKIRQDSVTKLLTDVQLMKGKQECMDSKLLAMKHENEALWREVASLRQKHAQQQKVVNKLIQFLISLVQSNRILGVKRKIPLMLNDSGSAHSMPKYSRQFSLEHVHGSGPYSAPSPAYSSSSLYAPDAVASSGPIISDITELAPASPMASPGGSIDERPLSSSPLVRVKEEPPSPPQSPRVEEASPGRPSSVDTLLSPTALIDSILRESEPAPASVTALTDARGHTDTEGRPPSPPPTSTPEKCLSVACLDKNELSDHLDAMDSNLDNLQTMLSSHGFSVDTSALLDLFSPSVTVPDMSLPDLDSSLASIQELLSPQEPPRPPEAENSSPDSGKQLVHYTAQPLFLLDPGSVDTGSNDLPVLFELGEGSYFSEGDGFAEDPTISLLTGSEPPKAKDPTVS
# How it was run: as §1
# SPIC = molecular target: T2, SPIC (Homo sapiens, UniProt Q8N5J4 1-248); details: protein: recombinant; tags: N-terminal GST; dsDNA, one strand shown
# T2 sequence: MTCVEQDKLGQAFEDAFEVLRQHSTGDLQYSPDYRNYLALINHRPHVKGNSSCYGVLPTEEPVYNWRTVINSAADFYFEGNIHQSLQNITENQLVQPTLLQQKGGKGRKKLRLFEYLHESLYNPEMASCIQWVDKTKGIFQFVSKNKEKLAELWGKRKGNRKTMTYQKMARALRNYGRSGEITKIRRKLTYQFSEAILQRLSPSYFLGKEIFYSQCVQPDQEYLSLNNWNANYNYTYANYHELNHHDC
# How it was run: as §1
# ELF4 = ELF4 (Homo sapiens, UniProt Q99607 1-663); details: protein: recombinant; tags: N-terminal GST; dsDNA, one strand shown
# Chain of ELF4 (Q99607 whole entry): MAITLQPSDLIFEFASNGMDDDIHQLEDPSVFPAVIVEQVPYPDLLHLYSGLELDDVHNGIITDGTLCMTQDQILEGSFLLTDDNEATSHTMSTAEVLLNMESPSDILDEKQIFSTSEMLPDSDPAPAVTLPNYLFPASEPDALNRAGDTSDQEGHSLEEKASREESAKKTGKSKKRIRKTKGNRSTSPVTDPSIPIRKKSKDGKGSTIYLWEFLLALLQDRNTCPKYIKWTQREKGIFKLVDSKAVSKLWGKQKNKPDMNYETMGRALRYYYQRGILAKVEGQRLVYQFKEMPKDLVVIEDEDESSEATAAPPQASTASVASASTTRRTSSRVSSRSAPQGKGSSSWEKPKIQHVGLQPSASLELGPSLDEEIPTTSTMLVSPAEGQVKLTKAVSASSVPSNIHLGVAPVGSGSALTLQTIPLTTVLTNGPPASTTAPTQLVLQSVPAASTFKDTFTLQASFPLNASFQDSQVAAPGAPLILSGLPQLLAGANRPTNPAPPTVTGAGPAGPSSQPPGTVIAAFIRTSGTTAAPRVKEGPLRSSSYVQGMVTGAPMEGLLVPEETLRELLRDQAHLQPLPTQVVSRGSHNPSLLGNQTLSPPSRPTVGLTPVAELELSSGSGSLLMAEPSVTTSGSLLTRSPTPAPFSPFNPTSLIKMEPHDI
# How it was run: as §1
# ELK4 = molecular target: T3, ELK4 (Homo sapiens, UniProt P28324-2 1-405); details: protein: recombinant; tags: N-terminal GST; dsDNA, one strand shown
# T3 sequence: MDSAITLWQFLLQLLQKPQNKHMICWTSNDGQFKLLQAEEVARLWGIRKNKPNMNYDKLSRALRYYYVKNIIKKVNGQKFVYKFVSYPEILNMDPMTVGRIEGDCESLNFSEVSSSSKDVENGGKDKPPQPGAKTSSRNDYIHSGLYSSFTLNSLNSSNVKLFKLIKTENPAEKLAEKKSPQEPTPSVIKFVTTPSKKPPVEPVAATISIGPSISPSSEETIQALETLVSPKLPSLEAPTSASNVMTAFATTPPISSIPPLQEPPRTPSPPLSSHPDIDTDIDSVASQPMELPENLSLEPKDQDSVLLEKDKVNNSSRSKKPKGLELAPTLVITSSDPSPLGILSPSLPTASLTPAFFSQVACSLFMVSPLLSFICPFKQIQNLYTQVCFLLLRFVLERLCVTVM
# How it was run: as §1
# ETV2 = molecular target: T4, ETV2 (Homo sapiens, UniProt O00321 1-342); details: protein: recombinant; tags: N-terminal GST; dsDNA, one strand shown
# T4 sequence: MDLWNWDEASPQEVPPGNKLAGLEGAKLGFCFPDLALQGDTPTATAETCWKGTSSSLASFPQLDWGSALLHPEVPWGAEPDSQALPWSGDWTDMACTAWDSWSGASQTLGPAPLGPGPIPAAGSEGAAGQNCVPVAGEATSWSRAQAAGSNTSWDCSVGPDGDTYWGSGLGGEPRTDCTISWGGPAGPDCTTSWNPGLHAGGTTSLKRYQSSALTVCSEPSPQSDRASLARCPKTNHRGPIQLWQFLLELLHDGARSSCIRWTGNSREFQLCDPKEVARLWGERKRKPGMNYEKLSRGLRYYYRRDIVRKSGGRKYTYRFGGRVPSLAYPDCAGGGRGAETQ
# How it was run: as §1
# ELF3 = molecular target: T5, ELF3 (Homo sapiens, UniProt P78545 1-371); details: protein: recombinant; tags: N-terminal GST; dsDNA, one strand shown
# T5 sequence: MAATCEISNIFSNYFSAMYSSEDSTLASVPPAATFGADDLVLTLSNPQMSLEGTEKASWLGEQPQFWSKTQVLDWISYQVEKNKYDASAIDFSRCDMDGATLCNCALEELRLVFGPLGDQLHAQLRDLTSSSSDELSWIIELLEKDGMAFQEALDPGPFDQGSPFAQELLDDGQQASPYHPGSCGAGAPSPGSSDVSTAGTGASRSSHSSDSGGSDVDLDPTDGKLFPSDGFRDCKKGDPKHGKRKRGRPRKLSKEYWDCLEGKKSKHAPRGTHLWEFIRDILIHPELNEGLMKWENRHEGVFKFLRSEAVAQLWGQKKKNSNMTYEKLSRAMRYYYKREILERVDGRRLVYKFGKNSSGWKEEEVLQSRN
# How it was run: as §1
# CRX = CRX (Homo sapiens, UniProt O43186 1-299); details: protein: recombinant; tags: N-terminal GST; dsDNA, one strand shown
# Chain of CRX (O43186 whole entry): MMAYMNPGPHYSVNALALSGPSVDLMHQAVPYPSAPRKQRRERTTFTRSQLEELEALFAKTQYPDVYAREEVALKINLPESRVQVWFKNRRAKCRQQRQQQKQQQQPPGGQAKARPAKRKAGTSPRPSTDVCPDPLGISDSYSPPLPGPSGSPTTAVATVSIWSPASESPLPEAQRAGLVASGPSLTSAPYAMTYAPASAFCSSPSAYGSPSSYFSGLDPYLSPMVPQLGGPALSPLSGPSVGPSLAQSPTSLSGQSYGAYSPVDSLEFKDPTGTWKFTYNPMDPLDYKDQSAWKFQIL
# How it was run: as §1
# ETV1 = ETV1 (Homo sapiens, UniProt P50549 1-477); details: protein: recombinant; tags: N-terminal GST; dsDNA, one strand shown
# Chain of ETV1 (P50549 whole entry): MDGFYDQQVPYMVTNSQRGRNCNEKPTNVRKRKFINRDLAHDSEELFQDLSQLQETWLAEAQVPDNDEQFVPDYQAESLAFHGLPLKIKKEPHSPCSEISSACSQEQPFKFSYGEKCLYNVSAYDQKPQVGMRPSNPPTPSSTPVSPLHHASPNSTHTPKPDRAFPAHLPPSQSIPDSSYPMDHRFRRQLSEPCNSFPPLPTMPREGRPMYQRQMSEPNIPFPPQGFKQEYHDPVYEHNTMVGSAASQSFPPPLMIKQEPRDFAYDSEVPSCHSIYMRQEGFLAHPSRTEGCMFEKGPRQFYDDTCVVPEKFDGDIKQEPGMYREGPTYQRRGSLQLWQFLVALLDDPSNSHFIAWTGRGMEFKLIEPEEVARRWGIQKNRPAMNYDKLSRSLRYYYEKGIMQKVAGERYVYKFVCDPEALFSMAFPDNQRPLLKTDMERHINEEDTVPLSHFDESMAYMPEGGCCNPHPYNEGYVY
# How it was run: as §1
Sequence,binding signal (FEV),binding signal (ETV5),binding signal (HSF1),binding signal (SPIC),binding signal (ELF4),binding signal (ELK4),binding signal (ETV2),binding signal (ELF3),binding signal (CRX),binding signal (ETV1)
TCTGGT,"1.12 fold enrichment (6-mer frequency, TF over GST control)","1.28 fold enrichment (6-mer frequency, TF over GST control)","1.8 fold enrichment (6-mer frequency, TF over GST control)","1.38 fold enrichment (6-mer frequency, TF over GST control)","1.28 fold enrichment (6-mer frequency, TF over GST control)","1.17 fold enrichment (6-mer frequency, TF over GST control)","1.16 fold enrichment (6-mer frequency, TF over GST control)","1.34 fold enrichment (6-mer frequency, TF over GST control)","1.33 fold enrichment (6-mer frequency, TF over GST control)","1.1 fold enrichment (6-mer frequency, TF over GST control)"
GAAATT,"1.25 fold enrichment (6-mer frequency, TF over GST control)","1.36 fold enrichment (6-mer frequency, TF over GST control)","1.48 fold enrichment (6-mer frequency, TF over GST control)","1.2 fold enrichment (6-mer frequency, TF over GST control)","1.27 fold enrichment (6-mer frequency, TF over GST control)","1.17 fold enrichment (6-mer frequency, TF over GST control)","1.23 fold enrichment (6-mer frequency, TF over GST control)","1.44 fold enrichment (6-mer frequency, TF over GST control)","1.08 fold enrichment (6-mer frequency, TF over GST control)","1.28 fold enrichment (6-mer frequency, TF over GST control)"
ATACTT,"1.6 fold enrichment (6-mer frequency, TF over GST control)","1.6 fold enrichment (6-mer frequency, TF over GST control)","1.34 fold enrichment (6-mer frequency, TF over GST control)","1.58 fold enrichment (6-mer frequency, TF over GST control)","1.55 fold enrichment (6-mer frequency, TF over GST control)","1.55 fold enrichment (6-mer frequency, TF over GST control)","1.53 fold enrichment (6-mer frequency, TF over GST control)","1.58 fold enrichment (6-mer frequency, TF over GST control)","1.71 fold enrichment (6-mer frequency, TF over GST control)","1.72 fold enrichment (6-mer frequency, TF over GST control)"
ATGTAT,"1.31 fold enrichment (6-mer frequency, TF over GST control)","1.33 fold enrichment (6-mer frequency, TF over GST control)","1.18 fold enrichment (6-mer frequency, TF over GST control)","1.25 fold enrichment (6-mer frequency, TF over GST control)","1.43 fold enrichment (6-mer frequency, TF over GST control)","1.57 fold enrichment (6-mer frequency, TF over GST control)","1.3 fold enrichment (6-mer frequency, TF over GST control)","1.35 fold enrichment (6-mer frequency, TF over GST control)","1.24 fold enrichment (6-mer frequency, TF over GST control)","1.42 fold enrichment (6-mer frequency, TF over GST control)"
CTCGCG,"1.35 fold enrichment (6-mer frequency, TF over GST control)","1.48 fold enrichment (6-mer frequency, TF over GST control)","1.55 fold enrichment (6-mer frequency, TF over GST control)","1.3 fold enrichment (6-mer frequency, TF over GST control)","1.48 fold enrichment (6-mer frequency, TF over GST control)","1.59 fold enrichment (6-mer frequency, TF over GST control)","1.39 fold enrichment (6-mer frequency, TF over GST control)","1.53 fold enrichment (6-mer frequency, TF over GST control)","1.3 fold enrichment (6-mer frequency, TF over GST control)","1.47 fold enrichment (6-mer frequency, TF over GST control)"
AAATTC,"1.26 fold enrichment (6-mer frequency, TF over GST control)","1.38 fold enrichment (6-mer frequency, TF over GST control)","1.95 fold enrichment (6-mer frequency, TF over GST control)","1.34 fold enrichment (6-mer frequency, TF over GST control)","1.32 fold enrichment (6-mer frequency, TF over GST control)","1.15 fold enrichment (6-mer frequency, TF over GST control)","1.26 fold enrichment (6-mer frequency, TF over GST control)","1.35 fold enrichment (6-mer frequency, TF over GST control)","1.51 fold enrichment (6-mer frequency, TF over GST control)","1.3 fold enrichment (6-mer frequency, TF over GST control)"
TTGCTC,"1.25 fold enrichment (6-mer frequency, TF over GST control)","1.41 fold enrichment (6-mer frequency, TF over GST control)","1.3 fold enrichment (6-mer frequency, TF over GST control)","1.34 fold enrichment (6-mer frequency, TF over GST control)","1.24 fold enrichment (6-mer frequency, TF over GST control)","1.16 fold enrichment (6-mer frequency, TF over GST control)","1.4 fold enrichment (6-mer frequency, TF over GST control)","1.29 fold enrichment (6-mer frequency, TF over GST control)","1.17 fold enrichment (6-mer frequency, TF over GST control)","1.21 fold enrichment (6-mer frequency, TF over GST control)"
TACTGA,"1.03 fold enrichment (6-mer frequency, TF over GST control)","1.13 fold enrichment (6-mer frequency, TF over GST control)","1.07 fold enrichment (6-mer frequency, TF over GST control)","1.03 fold enrichment (6-mer frequency, TF over GST control)","1.11 fold enrichment (6-mer frequency, TF over GST control)","1.32 fold enrichment (6-mer frequency, TF over GST control)","1.12 fold enrichment (6-mer frequency, TF over GST control)","1.2 fold enrichment (6-mer frequency, TF over GST control)","1.2 fold enrichment (6-mer frequency, TF over GST control)","1.02 fold enrichment (6-mer frequency, TF over GST control)"
